Only a selection was taken, and hits are over-represented in it overall.
15-hLO-2 inh: blocks human 15-lipoxygenase 2 activity; actives 0.56% (n = 110,000); Potency, µM (titrated, usually from 57.1 µM), inactives show at the highest dose activity change, negative = inhibition, most hits filed as inhibitors; purified 15hLO-2, xylenol orange hydroperoxide absorbance; AID 881; further: nearly all actives have a fitted effect of over 60% in size
Target sequence (O15296 whole entry, looked up): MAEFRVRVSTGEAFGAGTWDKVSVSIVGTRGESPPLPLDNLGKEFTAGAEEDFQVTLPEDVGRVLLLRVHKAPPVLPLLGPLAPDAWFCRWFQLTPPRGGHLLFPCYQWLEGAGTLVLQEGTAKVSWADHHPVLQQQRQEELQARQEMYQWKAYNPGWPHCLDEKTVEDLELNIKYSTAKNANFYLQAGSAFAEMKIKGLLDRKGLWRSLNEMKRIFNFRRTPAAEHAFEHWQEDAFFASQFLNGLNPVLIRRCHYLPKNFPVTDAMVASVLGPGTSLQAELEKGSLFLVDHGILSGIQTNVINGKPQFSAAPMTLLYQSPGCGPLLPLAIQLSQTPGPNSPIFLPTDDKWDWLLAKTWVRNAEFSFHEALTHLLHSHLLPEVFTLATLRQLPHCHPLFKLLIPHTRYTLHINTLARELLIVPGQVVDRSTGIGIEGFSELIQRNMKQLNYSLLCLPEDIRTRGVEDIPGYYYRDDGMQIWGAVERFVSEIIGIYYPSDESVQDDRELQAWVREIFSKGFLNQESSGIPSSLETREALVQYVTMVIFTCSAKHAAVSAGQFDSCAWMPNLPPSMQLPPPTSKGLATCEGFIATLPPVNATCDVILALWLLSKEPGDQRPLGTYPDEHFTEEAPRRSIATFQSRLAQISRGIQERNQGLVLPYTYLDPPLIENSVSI
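Purified human 15hLO-2 (50 nM) preincubated 15 min with compound, then 45 uM arachidonic acid for 90 min at RT in 25 mM Hepes pH 7.5, 0.01% Triton X-100. Hydroperoxide detected by Fe-xylenol orange; 573/405 nm absorbance ratio.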
12-hLO inh: 12-hLO (ALOX12) enzyme inhibition; P18054; purified 12-hLO, xylenol orange hydroperoxide absorbance; Potency, µM (doses to about 57.1 µM), for inactives: at the top dose activity change, negative = inhibition, usual class: inhibitors; actives 0.12% (n = 150,000); further: nearly all actives have a fitted effect of over 55% in size
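Lipoxygenase turnover measured by absorbance at 573 and 405 nm after Fe-XO development. Human 12hLO 150 nM, arachidonate 40 uM, pH 7.0 Hepes buffer with detergent; 15 min compound preincubation, 30 min reaction.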
Active calls of the source: *; [ ] = dose if it differs, or a comment. The call rests on the fitted dose curve; in most records, active means well fitted curve in the direction sought with a large enough effect; inconclusive means small, poorly fitted or top-dose-only effect, or another doubt; inactive means no such curve, though single readings can be large; an effect the other way counts as inactive or inconclusive. On the % scale 0 is the no-effect control and ±100 the full control effect; potency means the concentration at half of the fitted maximal effect.

How did N#Cc1cc2c([nH]c1=S)CCCC2 do in these assays?
12-hLO inh: -29%

What do the screens show for `COc1ccc(OC)c(C2CC(=O)N3CN(c4ccccc4)CSC3=C2C#N)c1` (stereo not given)?
15-hLO-2 inh: 10µM*; 12-hLO inh: inconclusive

Results for N#C/C(=C\c1ccc(N2CCOCC2)o1)c1nc2ccccc2[nH]1 ?
15-hLO-2 inh: -28%; 12-hLO inh: -2%

What do the screens show for `CCOc1ccc(C2C(C#N)=C(N)SC(N)=C2C#N)cc1OCC`?
15-hLO-2 inh: inconclusive; 12-hLO inh: -21%

How did O=C(NC(NC(=S)Nc1c(Cl)cccc1Cl)C(Cl)(Cl)Cl)OCc1ccccc1 (stereo not given) do in these assays?
12-hLO inh: -21%

What do the screens show for `Cc1cc(C(=O)Nc2sc3c(c2C#N)CCC(C)C3)cs1` (stereo not given)?
15-hLO-2 inh: -12%; 12-hLO inh: -5%

Results for N#CC1=C(N)SC(N)=C(C#N)C1c1ccc(C(F)(F)F)cc1 ?
15-hLO-2 inh: 13µM*; 12-hLO inh: -7%

Results for CCOc1cc(/C=C2\C(=O)N(c3ccc(C(N)=O)cc3)N=C2C)ccc1OC(=O)c1cccs1 ?
15-hLO-2 inh: 5µM*; 12-hLO inh: -18%

What do the screens show for `COC(=O)c1ccc(Sc2ccc(C)cc2)c(N)c1`?
15-hLO-2 inh: -17%; 12-hLO inh: -6%

What do the screens show for `Cc1ccc(O)c(C=Nc2cc(C)ccc2O)c1`?
12-hLO inh: -12%

Results for Nc1c(C(=O)Nc2nc3ccccc3s2)sc2nc(-c3cccs3)ccc12 ?
15-hLO-2 inh: 13µM*; 12-hLO inh: -9%

How did CSc1ccc(C(=S)N2CCN(Cc3ccccc3)CC2)cc1 do in these assays?
15-hLO-2 inh: 16%; 12-hLO inh: -6%

How did COc1cccc(N2C(=O)CC(Nc3ccc(N4CCOCC4)cc3)C2=O)c1 (stereo not given) do in these assays?
15-hLO-2 inh: 13µM*; 12-hLO inh: inconclusive

What do the screens show for `CC(C)(C)c1ccc(OCCNC(=O)c2ncn[nH]2)cc1`?
15-hLO-2 inh: 39%; 12-hLO inh: 4%

How did CC1(C)C(O)CC[C@]2(C)C1CC[C@@]1(C)C2C(=O)C=C2[C@@H]3C[C@@](C)(C(=O)O)CC[C@@]3(C)CCC21C (stereo not given in full) do in these assays?
15-hLO-2 inh: -8%; 12-hLO inh: 0%

Results for CC(=O)Nc1ccc(N2CCN(C(=O)c3cccs3)CC2)cc1 ?
15-hLO-2 inh: -5%; 12-hLO inh: -4%

How did COC(=O)c1ccc(NC(=O)CN2C(=O)CCC2=O)cc1 do in these assays?
15-hLO-2 inh: -5%; 12-hLO inh: -4%

What do the screens show for `O=C1S/C(=C/c2ccc(N3CCOCC3)o2)C(=O)N1Cc1ccc(F)cc1`?
15-hLO-2 inh: 1.3µM*; 12-hLO inh: inconclusive

How did CCOC(=O)c1c(C)[nH]c(C(=O)OCC(=O)NC(C)C)c1C do in these assays?
15-hLO-2 inh: -5%; 12-hLO inh: 3%

How did COc1ccc(C2(C)NC(=O)N(CC(=O)NCCC3=CCCCC3)C2=O)cc1OC (stereo not given) do in these assays?
15-hLO-2 inh: 7%; 12-hLO inh: 2%

Screens (PubChem BioAssay)
